Data as given in PubChem BioAssay (NCATS).
Several values for one entry are separate records, joined by “and”; a condition that tells them apart may be missing. Identical values can stand only once. Inconclusive results are not listed. Activity calls are given as the source filed them. Unless noted, calls follow the shape of the dose curve; as a rule, active = well fitted curve in the direction sought with a large enough effect; inconclusive = small, poorly fitted or top-dose-only effect, or another doubt; inactive = no such curve, though single readings can be large; an effect the other way counts as inactive or inconclusive.

Columns and labels:
[1] = Cell Viability - MRC5 (AID 434; calls by dose curve;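 also: potency is read from the fitted curve at half-maximal effect; cells exposed to compound for 40 hours at 37 °C; potency reflects cytotoxicity seen as loss of intracellular ATP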); conditions: MRC5 lung fibroblast viability, qHTS
Method in brief: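 MRC5 normal human lung fibroblasts (1500/well) were treated with compounds for 40 hr at 37 °C in complete medium, and viable cells were measured as intracellular ATP by CellTiter-Glo luminescence. AC50 came from Hill fits, normalized to DMSO and 100 uM tamoxifen.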

[2] = biological target: Mitogen-activated protein kinase 10 (Mus musculus) (UniProt Q61831); experiment: JNK3 AlphaScreen Assay (AID 530; active = well fitted curve in either direction with a large enough effect, not every such curve was filed as active;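 also: kinase came from lysate of stimulated human HepG2 cells; signal reports phosphorylation of biotinylated GST-cJun 1-79 at Ser73 with 10 µM ATP; % is scaled to controls: 0 for no effect and ±100 for the full control effect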); conditions: JNK3 lysate, c-Jun phosphorylation; series mostly up to 57.1 µM
Method in brief: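 Inhibitors reduce antibody binding to phosphorylated biotin-cJun, lowering AlphaScreen luminescence. Lysates from HepG2 cells pre-activated by IL-1beta plus TNF-alpha supplied JNK3; compounds were titrated.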

[3] = Cellular Toxicity (caspase-3) H-4-II-E (AID 663); conditions: H-4-II-E rat hepatoma; Potency: caspase-3 activation; series mostly up to 92.2 µM;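 also: cells exposed to compound for 16 hr before readout; 0% = DMSO basal and 100% = 100 µM tamoxifen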
Method in brief: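 Luminescence from caspase-cleaved aminoluciferin substrate, read 20 min after reagent addition, reports caspase 3/7 activation in rat H-4-II-E cells after 16 hr compound exposure. Normalized to DMSO (basal) and 100 uM tamoxifen (100%); AC50 from Hill fits.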

[4] = MultiTox-Fluor Cytotoxicity Assay - LYMP1-002 - Live Cells (AID 955); conditions: LYMP1-002 lymphoblastoid live-cell protease fluorescence viability; series mostly up to 46.1 µM; also: % is scaled to controls: 0 for no effect and ±100 for the full control effect
Method in brief: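 Read-out is live-cell protease activity (cell-permeant GF-AFC substrate, fluorescence Ex/Em=405/510), where a decrease indicates acute toxicity. Human lymphoblastoid cells were treated 16 hours at 37 C in a concentration series, and AC50 values came from standard Hill modelling.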

[5] = MultiTox-Fluor Cytotoxicity Assay - LYMP1-003 - Live Cells (AID 962); conditions: LYMP1-003 lymphoblastoid cells, MultiTox-Fluor live-cell protease fluorescence; series mostly up to 92.2 µM;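 also: 0% = DMSO only and full loss = 92 µM tetraoctylammonium bromide; cytotoxic hits lower the live-cell protease signal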
Method in brief: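 qHTS, 1536-well; 2500 cells/well LYMP1-003; 5 hr 37 C settle; cpd 16 hr 37 C; MultiTox-Fluor reagent 60 min RT; live-cell protease fluor. 405/510; Hill-fit AC50; tetraoctylammonium bromide pos. ctrl.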

[6] = Cell Viability - LYMP1-003 - Assay at 40 hr (AID 964); conditions: LYMP1-003 lymphoblastoid viability; series mostly up to 92.2 µM; also: % is scaled to controls: 0 for no effect and ±100 for the full control effect; nearly all actives have a fitted effect of over 60% in size
Method in brief: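 Cells were seeded at 2500 per well and incubated 5 hr at 37 C. Compounds were added across a concentration series and left 40 hr at 37 C. CellTiter-Glo was added for 30 min at room temperature before luminescence reading.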

[7] = Cell Viability - LYMP2-009 (AID 968); conditions: LYMP2-009 lymphoblastoid cell viability; series mostly up to 92.2 µM;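 also: 0% = DMSO alone and the full-kill end = tetraoctylammonium bromide at 92 µM; nearly all actives have a fitted effect of over 55% in size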
[8] = Cell Viability - LYMP2-011 (AID 969); conditions: LYMP2-011 lymphoblastoid cells viability; series mostly up to 92.2 µM;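 also: 0% = DMSO only and full inhibition = 92 µM tetraoctylammonium bromide; nearly all actives have a fitted effect of over 60% in size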
Method in brief: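 2500 cells/well, 5 hr 37 C; compound added, 24 hr 37 C; CellTiter-Glo 30 min RT; luminescence. qHTS concentration-response, Hill-equation AC50. Tetraoctylammonium bromide positive control.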

[9] = Cell Viability - LYMP2-021 (AID 974); conditions: LYMP2-021 lymphoblastoid cells viability; series mostly up to 92.2 µM;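 also: compound exposure lasts 24 hours at 37 °C; % is scaled to controls: 0 for no effect and ±100 for the full control effect; nearly all actives have a fitted effect of over 55% in size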
Method in brief: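 Plate 2500 lymphoblastoid cells per well and incubate 5 hr at 37 C. Add compounds over a concentration range and incubate 24 hr at 37 C. Add CellTiter-Glo, wait 30 min at room temperature, read luminescence.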

[10] = Cell Viability - LYMP2-025 (AID 976); conditions: LYMP2-025 lymphoblastoid cell viability; series mostly up to 92.2 µM;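 also: plate controls were DMSO only for no effect and tetraoctylammonium bromide control for full effect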
Method in brief: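 Seed 2500 LYMP2-025 cells/well; 5 hr at 37 C; add compound; 24 hr at 37 C; add CellTiter-Glo; 30 min RT; read luminescence. AC50 from Hill-modelled concentration-response.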

[11] = Cell Viability - LYMP2-006 (AID 978); conditions: LYMP2-006 lymphoblastoid cell viability, qHTS; series mostly up to 92.2 µM; also: % is scaled to controls: 0 for no effect and ±100 for the full control effect; nearly all actives have a fitted effect of over 60% in size
Method in brief: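 Human lymphoblastoid cells, 2500 per well, were preincubated 5 hr at 37 C, then exposed to compounds for 24 hr at 37 C in complete medium. Viability was read as intracellular ATP by CellTiter-Glo luminescence; AC50 from Hill-equation fits of qHTS concentration-response data.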

[12] = Cell Viability - LYMP2-018 (AID 985); conditions: LYMP2-018 lymphoblastoid cells, viability (qHTS); series mostly up to 92.2 µM;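 also: compound exposure lasted 24 hr at 37 °C; plate controls were DMSO only for no effect and tetraoctylammonium bromide at 92 µM for full effect; nearly all actives have a fitted effect of over 50% in size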
Method in brief: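 Luminescent ATP signal (CellTiter-Glo, read after 30 min at room temperature) reports viable cells after 24 hr compound treatment at 37 C. Concentration-response data were fitted to the standard Hill equation for AC50.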

[13] = qHTS assay for small molecule activators of the nuclear factor-kappa B (NF-kB) signaling pathway (AID 651749; active = well fitted activation curve with a large enough effect in the signal ratio; the % refers to the signal ratio; also: % of control where 0% means no effect); conditions: NF-kB-bla ME-180 cells, beta-lactamase FRET ratio, 16 h; active compounds read high
Method in brief: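 Screening used 2,000 ME-180 reporter cells per well exposed to pinned compound (23 nL) or DMSO; after 16 hr at 37C, beta-lactamase expression under NF-kB control was assessed through FRET.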

[14] = qHTS assay for small molecule antagonists of the retinoid-related orphan receptor gamma (ROR-gamma) signaling pathway - cell viability counter screen (AID 720652; active = well fitted curve in the direction sought with a large enough effect in the repeat runs; an effect the other way counts as inactive or inconclusive;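 also: compound exposure lasted 16 hr before ATP read; % is scaled to controls: 0 for no effect and ±100 for the full control effect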); conditions: RORgamma reporter cell line viability counter screen; series mostly up to 92.2 µM
Method in brief: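 Luminescence from CellTiter-Glo after 30 min at room temperature reported cellular ATP as the cytotoxicity measure. Cells were the CHO reporter line with doxycycline-induced ROR-gamma expression, exposed to compound for 16 hr at 37 C.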

[15] = biological target: Nuclear receptor subfamily 1 group I member 2 (Rattus norvegicus) (UniProt Q9R1A7); experiment: qHTS assay for small molecule activators of the rat pregnane X receptor (rPXR) signaling pathway (AID 651751; call rule not given here; also: 0% is about no effect); conditions: rPXR reporter cells, luciferase (One-Glo), 24 h
Sequence of Nuclear receptor subfamily 1 group I member 2 (Rattus norvegicus) (Q9R1A7 whole entry, looked up): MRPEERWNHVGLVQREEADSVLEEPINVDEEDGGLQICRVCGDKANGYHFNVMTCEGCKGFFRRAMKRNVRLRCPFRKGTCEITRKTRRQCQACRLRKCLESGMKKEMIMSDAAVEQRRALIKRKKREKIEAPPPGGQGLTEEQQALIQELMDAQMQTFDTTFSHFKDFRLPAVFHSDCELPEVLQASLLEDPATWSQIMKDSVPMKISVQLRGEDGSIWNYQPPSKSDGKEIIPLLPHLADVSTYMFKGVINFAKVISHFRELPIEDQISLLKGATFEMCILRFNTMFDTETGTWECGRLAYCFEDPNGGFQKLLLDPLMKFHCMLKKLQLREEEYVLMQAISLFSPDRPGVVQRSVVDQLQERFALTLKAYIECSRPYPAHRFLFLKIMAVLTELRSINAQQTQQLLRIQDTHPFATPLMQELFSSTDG

[16] = qHTS assay for small molecule activators of the human pregnane X receptor (PXR) signaling pathway (AID 720659; call rule not given here; also: 0% is about no effect); conditions: DPX-2 HepG2 CYP3A4-luciferase, 24 h; series mostly up to 92.3 µM
[17] = Cell Viability - HUV-EC-C (AID 542); conditions: HUV-EC-C endothelial cell viability, qHTS; series mostly up to 92.2 µM;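 also: cells exposed to compound for 40 hours; % is scaled to controls: 0 for no effect and ±100 for the full control effect; nearly all actives have a fitted effect of over 35% in size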
Method in brief: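 qHTS cytotoxicity: HUV-EC-C, 1000 cells/well, 5 hr settle, compound 40 hr 37 °C, CellTiter-Glo, luminescence. AC50 via Hill equation.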

[18] = Cell Viability - LYMP2-017 (AID 972); conditions: LYMP2-017 lymphoblastoid cell viability; series mostly up to 92.2 µM; also: % is scaled to controls: 0 for no effect and ±100 for the full control effect; nearly all actives have a fitted effect of over 55% in size
Method in brief: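 2500 cells/well, 5 h 37 C; cpd 24 h 37 C in complete medium; CellTiter-Glo, 30 min RT; luminescence (ATP). AC50 via Hill fit, qHTS.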

[19] = Cell Viability - LYMP2-007 (AID 979); conditions: LYMP2-007 lymphoblastoid cell viability; series mostly up to 92.2 µM;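 also: cells exposed to compound for 24 h before reading; 0% = DMSO only and the negative end = 92 µM tetraoctylammonium bromide; nearly all actives have a fitted effect of over 60% in size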
Method in brief: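 Luminescent ATP signal (CellTiter-Glo) serves as the viability read-out after 24 hr compound treatment of lymphoblastoid cells in complete medium at 37 C. Concentration-response data were fitted to the Hill equation to give AC50 values.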

[20] = Cell Viability - LYMP2-024 (AID 988); conditions: LYMP2-024 lymphoblastoid cell viability; series mostly up to 92.2 µM
Method in brief: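 Steps: seed 2500 cells/well, 5 hr 37 C; add compound, 24 hr 37 C; add CellTiter-Glo, 30 min room temperature; read luminescence. AC50 derived by Hill modelling of concentration-dependent ATP loss.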

CCCC[N+](=O)[O-]
inactive: Potency [1] > 92 µM | Potency [2] | Potency [3] | outcome [4] | outcome [5] | Potency [6] | Potency [7] | Potency [8] | Potency [9] | Potency [10] | Potency [11] | Potency [12] | activation [13] -0.304% | Potency [14] | max response [15] 1.76% | outcome [16]

Cl/C=C/Cl
inactive: Potency [1] > 92 µM | Potency [2] | Potency [17] | Potency [3] | outcome [4] | Potency [6] | Potency [8] | Potency [18] | Potency [9] | Potency [10] | Potency [19] | Potency [12] | Potency [20] | activation [13] -1.04% | Potency [14] | max response [15] -3.34% | outcome [16]

CN(C)C(=O)Nc1cccc(C(F)(F)F)c1
inactive: Potency [1] > 92 µM | Potency [2] | outcome [4] | outcome [5] | Potency [6] | Potency [8] | Potency [18] | Potency [9] | Potency [10] | Potency [11] | Potency [19] | Potency [12] | Potency [20] | activation [13] 0.0409% and 1.96% | Potency [14] | max response [15] 16.9% and 5.91% | outcome [16]

CC(C)[N+](=O)[O-]
inactive: Potency [1] > 92 µM | Potency [2] | Potency [17] | Potency [3] | outcome [4] | outcome [5] | Potency [7] | Potency [8] | Potency [9] | Potency [10] | Potency [11] | Potency [19] | Potency [12] | activation [13] -0.258% | max response [15] 1.27% | outcome [16]

O=C(Cl)c1ccccc1F
inactive: Potency [1] > 92 µM | Potency [2] | Potency [17] | outcome [5] | Potency [6] | Potency [7] | Potency [8] | Potency [18] | Potency [9] | Potency [10] | Potency [11] | Potency [19] | Potency [20] | Potency [14] | max response [15] 4.78% | outcome [16]

O=[N+]([O-])c1cc(Cl)c(Cl)c(Cl)c1
inactive: Potency [1] > 92 µM | Potency [2] | Potency [17] | Potency [3] | outcome [4] | outcome [5] | Potency [6] | Potency [8] | Potency [18] | Potency [10] | Potency [11] | Potency [19] | Potency [12] | Potency [20] | activation [13] -1.89% | Potency [14] | max response [15] -3.17% | outcome [16]

Oc1c(Cl)c(Cl)cc(Cl)c1Cl
inactive: Potency [1] > 92 µM | Potency [17] | Potency [3] | outcome [4] | outcome [5] | Potency [6] | Potency [7] | Potency [8] | Potency [18] | Potency [9] | Potency [10] | Potency [11] | Potency [19] | Potency [12] | Potency [20] | max response [15] -8.76% | outcome [16]
